High-throughput results: PubChem, Center for Chemical Genomics, University of Michigan
Shown is part of a subset that was picked to be rich in hits.
Dicer inh: inhibitors of Dicer pre-microRNA processing, primary screen, biochemical, cat-ELCCA, chemiluminescence. Endoribonuclease Dicer (Homo sapiens), Q9UPY3. z-score at 25 µM. 6% of 47,000 active. cat-ELCCA pre-miR-21 Dicer processing; stronger effect = higher value. AID 1347074, 2019; in the data active = z-score above about 3, passing the limit was not always enough;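 note: plate controls were vehicle for no effect and no enzyme for full effect; higher signal means more uncleaved substrate so more Dicer inhibition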
* marks the source's active call; other numbers are inactive results.

SMILES	Dicer inh
CC1=C(C(N)=O)C(c2ccc(Cl)cc2)n2nc(-c3ccc(N(C)C)cc3)nc2N1 (configuration not stated)	-2.33
O=C(OCCn1c2ccccc2c2nc3ccccc3nc21)c1cccnc1	-0.24
C/C(=N\OC(=O)c1ccc(Cl)cc1)c1ccc[nH]1	-0.68
COC(=O)C(NC(=O)OCc1ccccc1)C(C)O (configuration not stated)	1.11
NS(=O)(=O)c1ccc(Sc2nc3ccccc3o2)c([N+](=O)[O-])c1	-0.75
Cc1cccc(N=Nc2c(O)ccc3ccccc23)c1	2.17
CCN(CC)C(=S)Oc1c(C)c(C)nc(=S)n1CCCOC	9.42*
C=CCN1C(c2ccc(C)cc2)=CS/C1=C(\C#N)C(=O)OCC	-0.51
O=C(c1ccc(Cl)cc1)N1CCSC1=S	-1.4
Cc1ccc(-c2nc(NC(=O)c3cc(C(C)(C)C)nn3C)sc2C)cc1Cl	-0.75
NCCSc1cc(C(F)(F)F)nc2ccccc12	-0.18
O=C1CCC(=O)N1CNc1cc(C(F)(F)F)cc(C(F)(F)F)c1	3.85*
CCCc1cc(=O)[nH]c(SCc2ccccc2Cl)n1	-3.85
Fc1ccc(CSc2nnnn2-c2cccc(Cl)c2)cc1	0.46
Cc1cc(Br)ccc1NC(=O)C1Sc2nnc(C)n2NC1c1ccccc1 (configuration not stated)	0.34
Cc1cccc(N=C(NO)c2ccccc2)c1	-3.79
O=C(O)COc1ccc2c(c1)oc(=O)c1ccccc12	0.04
COc1ccc(CCN=C(C)c2ccc3ccccc3c2)cc1OC	-1.71
COc1ccc(-c2noc(COc3ccc(Br)cc3)n2)cc1	4.08*
Cc1onc(-c2c(Cl)cccc2Cl)c1C(=O)NC(=O)c1ccc(-c2ccc(Cl)cc2)s1	-0.87
O=c1c2oc3nc(-c4ccccc4)cc(-c4ccco4)c3c2ncn1/N=C/c1ccc(F)cc1	2.5
O=C(c1ccc(Br)cc1)C(C(=O)N1CCc2ccccc2C1)n1ccccc1=O (configuration not stated)	-0.35
CC(C)(C)n1cnc2cc(NCc3ccco3)ccc21	2.64
COc1ccc(C2SCCN2S(=O)(=O)c2ccc(C)cc2)cc1 (configuration not stated)	-1.36
CC(C)Cn1c(NC2CCCCC2)nc2c1c(=O)[nH]c(=O)n2C	0.18
SMILES	Dicer inh
CC(Cc1c[nH]c2ccccc12)C(=O)O (configuration not stated)	4.99*
Cn1c(=O)cc2c3c(c(NS(=O)(=O)c4ccc(Br)cc4)ccc31)C(=O)c1ccccc1-2	-0.25
Cc1cc2n(n1)C(c1ccccc1O)Nc1ccccc1-2 (configuration not stated)	0.37
Cc1cc2nc(-c3cc4cc(Cl)cc(Cl)c4oc3=O)[nH]c2cc1C	4.72*
O=C(Nc1sc2c(c1C(=O)Nc1ccc(Br)cc1)CCCC2)c1ccco1	2.33
Cc1ccc(S(=O)(=O)N/N=C/c2ccc(Cl)cc2)cc1	-0.02
CN(C)c1oc(-c2ccc(Cl)cc2)nc1S(=O)(=O)c1ccc(Cl)cc1	-0.08
COc1ccccc1Oc1c(NS(=O)(=O)c2ccc(C(C)(C)C)cc2)nc(-c2ncccn2)nc1OCCO	17.6*
CC1CCc2c(sc3[nH]c(=O)n(-c4ccc(Cl)c(Cl)c4)c(=O)c23)C1 (configuration not stated)	-0.01
Clc1ccc(-c2cc3nnc(-c4ccccc4)nc3s2)cc1	-0.96
O=C(c1ccc2c(c1)OCO2)N1CCN(Cc2ccc3c(c2)OCO3)CC1	-0.91
CC(=O)n1nccc1-c1nccnc1C	2.13
Oc1c(C(Nc2ccccn2)c2ccccc2Cl)ccc2cccnc12 (configuration not stated)	3.9*
CCOC(=O)c1c(C)csc1NC(=O)CSc1ccc(Cl)cc1	0.16
CC1CC(=O)c2cnn(-c3nc4ccccc4s3)c2C1 (configuration not stated)	3.04*
CCN(CC)CCNc1nc2c(c(=O)n(C)c(=O)n2C)n1Cc1ccc(Cl)c(Cl)c1	-0.88
CCc1cc(C(=O)c2ccc(OC)cc2)c(NC(=O)Nc2ccc(F)cc2)s1	0.31
O=C(Nc1nc2n(n1)C(c1ccc(F)cc1)C=C(c1ccc(Cl)cc1)N2)c1cccs1 (configuration not stated)	17.1*
O=C(CSc1ncn[nH]1)Nc1ccc(F)cc1	-0.99
O=C1CCC(=O)N1CNc1ccc(F)cc1F	4.57*
COc1ccc(-c2cc(=O)c3ccc(O)cc3o2)cc1	0.66
Cc1nn(-c2ccc(C(C)(C)C)cc2)c(=O)c2noc(C)c12	2.12
Nc1ccccc1SC(CC(=O)c1ccc(Cl)cc1)c1ccccc1 (configuration not stated)	-1.46
Cc1cc(Cl)ccc1NC(=S)NN	3.43*
COc1ccc(/C=N/c2nnc(SC)s2)c(O)c1	1.59
C#CCOC(=O)Nc1cnc(Oc2c(Cl)cccc2Cl)c(C(F)(F)F)c1	-0.29
CSc1ccccc1NC(=O)Cn1nc(C(F)(F)F)c2c1CCC2	1.06
O=C(NCC1CCCO1)c1cc2nc(-c3ccc(Br)cc3)cc(C(F)(F)F)n2n1 (configuration not stated)	-0.28
COC(=O)C1=C(C)NC2=C(C(=O)CC(C)(C)C2)C1c1ccccc1OC (configuration not stated)	2.81
